Consider 38 compounds from PubChem BioAssay (EPA / NIEHS).

“And” between values parts separate entries of the source, which are not always exact repeats. Identical values can stand only once. The source holds several records for some structures; these can differ, active in one and inactive in another. The source made the active and inactive calls. The calls were made as follows: active = hit-call score of the fitted dose curve at least 0.9, where 1 is the maximum; inactive = score below 0.9.

A short description of this experiment: ATG_AP_1_CIS: Attagene CIS-FACTORIAL HepG2 Assay for human Activator Protein 1 (AP-1) (AID 2282931). The settings on record: HepG2 Attagene cis-factorial AP-1 reporter mRNA; actives raise or lower the signal. The method, then: ATG_CIS is a cell-based, multiplexed-readout assay that uses HepG2, a human liver cell line, with measurements taken at 24 hours after chemical dosing in a 24-well plate.ATG_AP_1_CIS is one of 52 assay component(s) measured or calculated from the ATG_CIS assay. It is designed to make measurements of mRNA induction, a form of inducible reporter, as detected with fluorescence intensity signals by Reverse transcription polymerase chain reaction (RT-PCR) and Capillary electrophoresis technology.Data from the assay component ATG_AP_1_CIS was analyzed into 1 assay endpoint. This assay endpoint, ATG_AP_1_CIS, was analyzed with bidirectional fitting relative to DMSO as the negative control and baseline of activity. Using a type of inducible reporter, measures of mRNA for gain or loss-of-signal activity can be used to understand the reporter gene at the transcription factor-level as they relate to the gene FOS and JUN. Furthermore, this assay endpoint can be referred to as a primary readout, because this assay has produced multiple assay endpoints where this one serves a reporter gene function. To generalize the intended target to other relatable targets, this assay endpoint is annotated to the dna binding intended target family, where the subfamily is basic leucine zipper.
Human liver HepG2 cells are transiently transfected with multiple reporter transcription units (MRTUs) in 6-well plates using FuGene 6 reagent (Roche; 3 ml FuGene/1 mg DNA). The MRTU constructs are regulated by a cis-regulating element (promoter). […] A major difference between the CIS and TRANS system is that in CIS activities of endogenous TFs are measured, whereas the TRANS assay evaluates changes in activities of exogenous, chimeric NR-Gal4 proteins. […] At the end of 24 hour incubation, total RNA was isolated using TriZol reagent (Invitrogen). The isolated RNA is then reverse-transcribed using oligo(dT) primer and Mo-MLV reverse transcriptase (Invitrogen) with DNAse I (Ambion) treatment for 30 min. The one-tenth of the produced cDNA was amplified by PCR using Taq DNA polymerase (Invitrogen) and two reporter sequence-specific primers. The PCR products were fluorescently labeled by primer extension with 6-arboxyfluorescein (6-FAM) 5'-labeled reporter sequence-specific primer (2 min at 95 C, 20 s at 68 C and 10 min at 72 C) and these products were digested with 5U of HpaI (New England Biolabs) for 2h at 37 C. The fragments were purified using Qiaquick PCR columns (Qiagen), analyzed on an ABI 3130xL genetic analyzer (Applied Biosystems) with peak positions identified by using a set of X-rhodamine (ROX)-labeled MapMarker1000 molecular weight standards (BioVentures). The raw capillary electrophoresis data was processed using Attagraph software (Attagene).
In the case of `CCN(CC)C(=O)Cl`, the compound was classed as inactive.
As to `CC(=O)C=C(C)C`, the outcome was inactive.
Regarding `COc1cc(-c2ccc(N)c(OC)c2)ccc1N`, the call was inactive.
As for `CC(C#N)CCC#N` (stereo not given), the result was inactive.
Still for that read-out and setting: the value for `COP(=S)(OC)Oc1ccc(Sc2ccc(OP(=S)(OC)OC)cc2)cc1` was “inactive”.
Still for that read-out and setting: the value for `CNC` was “inactive”.
As to `CCc1ccccc1C`, the result was inactive.
Regarding `CCOC(=O)Nc1cccc(OC(=O)Nc2ccccc2)c1`, the outcome was inactive.
For `C=C(C)C#N`, the result was inactive.
The same measure, in the same setting: the same measure for `N#CCCO`: “inactive”.
A word on the AC50: it is the concentration at which the activity in the assay is half-maximal. As to `CCC(C)(C)c1ccc(O)c(C(C)(C)CC)c1`, the AC50 is 12.8 µM (active).
Consider `O=C(Cl)c1ccc(Cl)cc1`, for which the call was inactive.
Take `CCCCCCCCSC(=O)Oc1cc(Cl)nnc1-c1ccccc1`: the AC50 was 122 µM (active).
As for `CC1(C)Cc2cccc(O)c2O1`, the call was inactive.
In the case of `Clc1nc(Cl)nc(Cl)n1`, the compound was classed as inactive.
Turning to `CC(=O)[O][Hg][c]1ccccc1`, the compound was called inactive.
As for `C[C@@H]1C[C@@H]([C@H](O)CC2CC(=O)NC(=O)C2)C(=O)[C@@H](C)C1`, the AC50 is 24.1 µM (active) and 11.9 µM (active); the compound was called inactive.
With `Clc1ccc(C2(Cn3cncn3)CC(Br)CO2)c(Cl)c1` (stereo not given), the AC50 was 35.5 µM (active).
`CN(C)N=O`: the compound was called inactive.
Consider `COP(=O)(OC)O/C(=C\Cl)c1cc(Cl)c(Cl)cc1Cl`, for which the AC50 is 62.4 µM (active).
`Nc1ccc(N=Nc2ccc(-c3ccc(N=Nc4c(S(=O)(=O)O)cc5cc(S(=O)(=O)O)c(N=Nc6ccccc6)c(O)c5c4N)cc3)cc2)c(N)c1`: the outcome was inactive.
Still for that read-out and setting: the value for `C1CCC(NC2CCCCC2)CC1` was “inactive”; that for `NNC(=S)NN` was “inactive”; that for `Clc1ccc(COC(Cn2ccnc2)c2ccc(Cl)cc2Cl)cc1` (stereo not given) was “inactive”.
On to `CC(=[OH+])/C=C(/C)[O-].CC(=[OH+])/C=C(/C)[O-].CC(=[OH+])/C=C(/C)[O-].[Fe]`, for which the outcome was inactive.
On the same count and under the same terms, the same measure for `OCc1ccco1`: “inactive”.
On the same count and under the same terms, the same measure for `c1cc[c]([Hg][c]2ccccc2)cc1`: “inactive”; for `C=CC#N`: “inactive”; for `NC(=O)O`: “inactive”.
Consider `CC1(C)CCC(Cc2ccc(Cl)cc2)C1(O)Cn1cncn1` (stereo not given), for which the AC50 is 33.4 µM (active).
Turning to `CC(C)C1CCC(Cc2ccc(Cl)cc2)C1(O)Cn1cncn1` (stereo not given), the AC50 is 17.5 µM (active).
With `Nc1cccc(Cl)c1`, the compound was classed as inactive.
As to `O=C1C2(Cl)C3(Cl)C4(Cl)C(Cl)(Cl)C5(Cl)C3(Cl)C1(Cl)C5(Cl)C24Cl` (stereo not given), the AC50 is 3.57 µM (active) and 3.03 µM (active); the outcome was inactive.
On to `CCOP(=O)(CN(CCO)CCO)OCC`, for which the compound was called inactive.
The same measure, in the same setting: the value for `CCCCCCCCCl` was “inactive”; that for `Cc1cc(Cl)ccc1O[C@H](C)C(=O)O` was “inactive”.
For `COc1cc2c(cc1OC)[C@@]13CCN4CC5=CCO[C@H]6CC(=O)N2[C@H]1[C@H]6[C@H]5C[C@H]43`, the outcome was inactive.
On to `ClC(Cl)=C(Cl)C(Cl)=C(Cl)Cl`, for which the compound was called inactive.
